According to the supplement of paper PMC8728848:
About 410 targets per protein were measured; listed, in parts, are those with the strongest signals and a random draw of the rest.

Experiments:
Assay in all cases: glycan array binding signal (z-score within array); higher = stronger binding
Details in all cases: glycan notation: IUPAC condensed, linker removed
[1] = molecular target: GlcNAc(b1-3)[GlcNAc(b1-6)]GlcNAc(b1-4)GlcNAc
Method in brief: (§1)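 Arrays were curated from the Consortium for Functional Glycomics database, 3228 in total, and kept only where the protein sequence was available. Binding is expressed as a within-array Z-score. This score was averaged across arrays of the same protein sequence at different concentrations or buffers and across linkers, and negative values can be read as non-binding.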

[2] = molecular target: GlcNAc(b1-4)[GlcNAc(b1-6)]GalNAc
Method in brief: as §1

[3] = molecular target: GlcNAc6S(b1-3)Gal(b1-4)GlcNAc
Method in brief: as §1

Man(a1-2)Man(a1-3)Man = molecular target: Man(a1-2)Man(a1-3)Man
Method in brief: as §1

[4] = molecular target: Man(a1-2)Man(a1-3)[Man(a1-2)Man(a1-6)]Man(a1-6)[Man(a1-2)Man(a1-2)Man(a1-3)]Man
Method in brief: as §1

[5] = molecular target: Man(a1-3)[Man(a1-6)]Man(a1-6)[Man(a1-2)Man(a1-3)]Man(b1-4)GlcNAc(b1-4)GlcNAc
Method in brief: as §1

[6] = molecular target: Man(a1-3)[Man(a1-6)]Man(a1-6)[Man(a1-3)]Man(b1-4)GlcNAc(b1-4)GlcNAc
Method in brief: as §1

[7] = molecular target: Neu5Ac(a2-3)Gal(b1-3)GlcNAc
Method in brief: as §1

[8] = molecular target: Neu5Ac(a2-3)Gal(b1-4)GlcNAc(b1-3)Gal(b1-4)GlcNAc(b1-3)Gal(b1-4)GlcNAc(b1-2)Man(a1-3)[Neu5Ac(a2-3)Gal(b1-4)GlcNAc(b1-3)Gal(b1-4)GlcNAc(b1-3)Gal(b1-4)GlcNAc(b1-2)Man(a1-6)]GalNAc
Method in brief: as §1

[9] = molecular target: Neu5Ac(a2-3)Gal(b1-4)GlcNAc(b1-3)Gal(b1-4)GlcNAc(b1-3)GalNAc
Method in brief: as §1

[10] = molecular target: Neu5Ac(a2-3)Gal(b1-4)[Fuc(a1-3)]GlcNAc(b1-3)GalNAc
Method in brief: as §1

Neu5Ac(a2-6)Gal = molecular target: Neu5Ac(a2-6)Gal
Method in brief: as §1

[11] = molecular target: Neu5Ac(a2-6)Gal(b1-4)GlcNAc(b1-3)Gal(b1-4)GlcNAc(b1-3)Gal(b1-4)GlcNAc
Method in brief: as §1

[12] = molecular target: Neu5Ac(a2-6)Gal(b1-4)GlcNAc(b1-3)Gal(b1-4)GlcNAc(b1-3)Gal(b1-4)GlcNAc(b1-2)Man(a1-3)[Neu5Ac(a2-6)Gal(b1-4)GlcNAc(b1-3)Gal(b1-4)GlcNAc(b1-3)Gal(b1-4)GlcNAc(b1-2)Man(a1-6)]GalNAc
Method in brief: as §1

[13] = molecular target: Neu5Ac(a2-6)Gal(b1-4)GlcNAc(b1-3)Gal(b1-4)GlcNAc(b1-6)[Gal(b1-3)]GalNAc
Method in brief: as §1

[14] = molecular target: Neu5Ac(a2-8)Neu5Ac(a2-3)Gal(b1-3)GalNAc(b1-4)[Neu5Ac(a2-8)Neu5Ac(a2-3)]Gal(b1-4)Glc
Method in brief: as §1

[15] = molecular target: Neu5Ac(a2-8)Neu5Ac(a2-8)Neu5Ac(a2-3)[Gal(b1-3)GalNAc(b1-4)]Gal(b1-4)Glc
Method in brief: as §1

[16] = molecular target: Neu5Ac(b2-6)Gal(b1-4)GlcNAc
Method in brief: as §1

[17] = molecular target: Neu5Gc(a2-3)Gal(b1-4)GlcNAc
Method in brief: as §1

B1: ECA (Erythrina cristagalli), P83410 (protein)
chain: VETISFSFSEFEPGNDNLTLQGAALITQSGVLQLTKINQNGMPAWDSTGRTLYTKPVHMWDSTTGTVASFETRFSFSIEQPYTRPLPADGLVFFMGPTKSKPAQGYGYLGVFNNSKQDNSYQTLAVEFDTFSNPWDPPQVPHIGIDVNSIRSIKTQPFQLDNGQVANVVIKYDAPSKILHVVLVYPSSGAIYTIAEIVDVKQVLPDWVDVGLSGATGAQRDAAETHDVYSWSFQASLPE
glycan array binding signal (z-score) [1]: -0.277
glycan array binding signal (z-score) [2]: -0.228
glycan array binding signal (z-score) [3]: -0.243
glycan array binding signal (z-score) (Man(a1-2)Man(a1-3)Man): -0.285
glycan array binding signal (z-score) [4]: -0.091
glycan array binding signal (z-score) [5]: 1.29
glycan array binding signal (z-score) [6]: -0.177
glycan array binding signal (z-score) [7]: -0.269
glycan array binding signal (z-score) [8]: 7.35
glycan array binding signal (z-score) [9]: -0.407
glycan array binding signal (z-score) [10]: 0.567
glycan array binding signal (z-score) (Neu5Ac(a2-6)Gal): -0.208
glycan array binding signal (z-score) [11]: -0.578
glycan array binding signal (z-score) [12]: 5.2
glycan array binding signal (z-score) [13]: 0.104
glycan array binding signal (z-score) [14]: -0.352
glycan array binding signal (z-score) [15]: 0.194
glycan array binding signal (z-score) [16]: -0.088
glycan array binding signal (z-score) [17]: -0.327
